{"source": "the supplement of paper PMC12024529", "data": [{"test_system": "HEK293 WT BDD-FVIII-Gluc", "experiment": "secreted FVIII-Gluc luciferase Z-score vs DMSO control; higher = more FVIII-Gluc secretion", "details": "5 µM", "protocol": "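Natural plant-compound library (480 compounds, ST catalogue IDs) screened on HEK293 cells stably expressing WT BDD-FVIII-Gaussia luciferase fusion at 5 µM. Secreted Gluc activity in the medium is given as a Z-score relative to DMSO controls.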", "values": [{"smiles": "NC(CC(=O)O)C(=O)O", "note": "(centres undefined)", "secreted FVIII-Gluc luciferase Z-score": 0.487}, {"smiles": "O=C1C[C@@H]2[C@@H](CO)[C@H](O)C[C@@H]2O1", "secreted FVIII-Gluc luciferase Z-score": 0.258}, {"smiles": "N=C(N)NCCC[C@H](N)C(=O)O", "secreted FVIII-Gluc luciferase Z-score": 0.938}, {"smiles": "COc1cc(/C=C/C(=O)N2CCCCC2=O)cc(OC)c1OC", "secreted FVIII-Gluc luciferase Z-score": 1.28}, {"smiles": "COc1cc(CNC(=O)CCCC/C=C/C(C)C)ccc1O", "secreted FVIII-Gluc luciferase Z-score": -0.484}, {"smiles": "COc1cc(C=O)ccc1O", "secreted FVIII-Gluc luciferase Z-score": 0.374}, {"smiles": "CO[C@@H]1[C@@H](O[C@@H]2O[C@H](C)[C@@H](O[C@H]3C[C@@](C)(O)[C@@H](OC(=O)CC(C)C)[C@H](C)O3)[C@H](N(C)C)[C@H]2O)[C@@H](CC=O)C[C@@H](C)[C@@H](O)/C=C/C=C/C[C@@H](C)OC(=O)C[C@H]1OC(C)=O", "secreted FVIII-Gluc luciferase Z-score": 0.0728}, {"smiles": "C=C1CCC2C(C)(CC[C@@H](O)C2(C)C)C1COc1ccc2ccc(=O)oc2c1", "note": "(some centres undefined)", "secreted FVIII-Gluc luciferase Z-score": 0.344}, {"smiles": "COc1ccc(-c2cc(=O)c3c(O)cc(O)cc3o2)cc1", "secreted FVIII-Gluc luciferase Z-score": 0.381}, {"smiles": "N[C@@H](Cc1c[nH]c2ccc(O)cc12)C(=O)O", "secreted FVIII-Gluc luciferase Z-score": 0.43}, {"smiles": "OC[C@H]1O[C@@H](n2cnc3c(NCc4ccco4)ncnc32)[C@H](O)[C@@H]1O", "secreted FVIII-Gluc luciferase Z-score": -1.03}, {"smiles": "CC(=O)Oc1c(C)c(C)c2c(c1C)CCC(C)(CCCC(C)CCCC(C)CCCC(C)C)O2", "note": "(centres undefined)", "secreted FVIII-Gluc luciferase Z-score": 0.728}, {"smiles": "Cc1c(C)c2c(c(C)c1O)CC[C@@](C)(CCC[C@H](C)CCC[C@H](C)CCCC(C)C)O2", "secreted FVIII-Gluc luciferase Z-score": 0.497}, {"smiles": "O=c1cc(-c2ccc(O)cc2O)oc2ccccc12", "secreted FVIII-Gluc luciferase Z-score": 0.498}, {"smiles": "O=c1cc(-c2cccc(O)c2)oc2cccc(O)c12", "secreted FVIII-Gluc luciferase Z-score": 0.424}, {"smiles": "Nc1ccn([C@@H]2O[C@H](CO)[C@@H](O)[C@H]2O)c(=O)n1", "secreted FVIII-Gluc luciferase Z-score": 1.12}, {"smiles": "COc1cc(/C=C/C(=O)CC(=O)/C=C/c2ccc(O)c(OC)c2)ccc1O", "secreted FVIII-Gluc luciferase Z-score": 0.567}, {"smiles": "Cc1cn([C@H]2C[C@H](O)[C@@H](CO)O2)c(=O)[nH]c1=O", "secreted FVIII-Gluc luciferase Z-score": 0.713}, {"smiles": "CNC[C@H](O)c1ccc(O)c(O)c1", "secreted FVIII-Gluc luciferase Z-score": 0.948}, {"smiles": "O=c1cc(-c2ccccc2)oc2cc(O)cc(O)c12", "secreted FVIII-Gluc luciferase Z-score": 0.596}, {"smiles": "O=C(O)c1cc(O)c2c(c1)[C@@H]([C@H]1c3cc(C(=O)O)cc(O)c3C(=O)c3c(O[C@@H]4O[C@H](CO)[C@@H](O)[C@H](O)[C@H]4O)cccc31)c1cccc(O[C@@H]3O[C@H](CO)[C@@H](O)[C@H](O)[C@H]3O)c1C2=O", "secreted FVIII-Gluc luciferase Z-score": 0.274}, {"smiles": "O=c1cc(-c2ccccc2)oc2cc(O)c(O)c(O)c12", "secreted FVIII-Gluc luciferase Z-score": -0.284}, {"smiles": "c1coc(CNc2ncnc3nc[nH]c23)c1", "secreted FVIII-Gluc luciferase Z-score": 0.193}, {"smiles": "C=C[C@@](C)(O)CC[C@@H]1[C@@]2(C)CCCC(C)(C)[C@@H]2CC[C@@]1(C)O", "secreted FVIII-Gluc luciferase Z-score": 0.556}, {"smiles": "CC1(C)[C@@H](O)CC[C@]2(C)[C@H]3C(=O)C=C4[C@@H]5C[C@@](C)(C(=O)O)CC[C@]5(C)CC[C@@]4(C)[C@]3(C)CC[C@@H]12", "secreted FVIII-Gluc luciferase Z-score": 0.00884}, {"smiles": "CC1=CC(=O)CC(C)(C)C1(O)/C=C/C(C)=C\\C(=O)O", "note": "(centres undefined)", "secreted FVIII-Gluc luciferase Z-score": 0.388}, {"smiles": "O=c1cc(-c2ccccc2O)oc2c1ccc1ccccc12", "secreted FVIII-Gluc luciferase Z-score": 0.301}, {"smiles": "O=C(N[C@H](CO)[C@H](O)c1ccc([N+](=O)[O-])cc1)C(Cl)Cl", "secreted FVIII-Gluc luciferase Z-score": 0.907}, {"smiles": "C/C1=C\\CC(OC(=O)c2ccc(O)cc2)/C(C)=C/C(O)C(C)(C)CCC1", "note": "(centres undefined)", "secreted FVIII-Gluc luciferase Z-score": -0.0859}, {"smiles": "CCCCCCCCCCCC1=C(O)C(=O)C=C(O)C1=O", "secreted FVIII-Gluc luciferase Z-score": 0.529}, {"smiles": "O=c1cc(-c2ccccc2)oc2c1ccc1ccccc12", "secreted FVIII-Gluc luciferase Z-score": 0.373}, {"smiles": "COC(=O)C1C2CC3c4[nH]c5cc(OC)ccc5c4CCN3CC2CC(OC(=O)c2cc(OC)c(OC)c(OC)c2)C1OC", "note": "(centres undefined)", "secreted FVIII-Gluc luciferase Z-score": -0.436}, {"smiles": "COc1cc2ccc(=O)oc2c(O)c1O", "secreted FVIII-Gluc luciferase Z-score": 0.185}, {"smiles": "Cc1cc(O)c2c(c1)C(=O)c1cc(O)cc(O)c1C2=O", "secreted FVIII-Gluc luciferase Z-score": -0.0482}, {"smiles": "N[C@@H](Cc1ccc(O)cc1)C(=O)O", "secreted FVIII-Gluc luciferase Z-score": 0.446}, {"smiles": "CN1C(CC(=O)c2ccccc2)CCC[C@H]1C[C@H](O)c1ccccc1", "note": "(some centres undefined)", "secreted FVIII-Gluc luciferase Z-score": 0.401}, {"smiles": "CC1(C)CCC[C@@]2(C)C1CCC1(C)OC(=O)CC12", "note": "(some centres undefined)", "secreted FVIII-Gluc luciferase Z-score": 0.281}, {"smiles": "Nc1ncnc2c1ncn2C1OC(COP(=O)(O)OP(=O)(O)OP(=O)(O)O)C(O)C1O", "note": "(centres undefined)", "secreted FVIII-Gluc luciferase Z-score": 0.477}, {"smiles": "O=c1cc(-c2ccc(O)c(O)c2)oc2cccc(O)c12", "secreted FVIII-Gluc luciferase Z-score": -0.512}]}]}
